From PubChem
PTHR1 agonist – PTHR1 (human) receptor agonism; Q03431; HEK293 GP2 PTHR1 cells, GloSensor cAMP luminescence, 1 h; Potency, µM (series often up to 115 µM), without a hit: at the top dose activation, actives largely listed as activators; 410,000 compounds, 0.075% hits; AID 743266; further: nearly all actives have a fitted effect of over 55% in size
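HEK-293-derived GP2 cells expressing PTHR1 and a GloSensor cAMP reporter, 3,000/well, plated overnight, given luciferin plus IBMX (each 0.5 mM as added) for 1 h at 37 °C, then compound for 1 h at 37 °C. Luminescence was read after 15 min at room temperature.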
GLP1R ag – agonists of human GLP-1 receptor. P43220. HEK293 GLP-1R CRE-luciferase, luminescence, 4-6 h; cells express a hypersensitive GLP-1R form. Potency, µM (highest dose often 45.6 µM), for the others: at the highest dose activation, hits mostly activators. 380,000 compounds, 0.007% hits. AID 624172; further: % of control where 0% means no effect
Target sequence (P43220 whole entry, looked up): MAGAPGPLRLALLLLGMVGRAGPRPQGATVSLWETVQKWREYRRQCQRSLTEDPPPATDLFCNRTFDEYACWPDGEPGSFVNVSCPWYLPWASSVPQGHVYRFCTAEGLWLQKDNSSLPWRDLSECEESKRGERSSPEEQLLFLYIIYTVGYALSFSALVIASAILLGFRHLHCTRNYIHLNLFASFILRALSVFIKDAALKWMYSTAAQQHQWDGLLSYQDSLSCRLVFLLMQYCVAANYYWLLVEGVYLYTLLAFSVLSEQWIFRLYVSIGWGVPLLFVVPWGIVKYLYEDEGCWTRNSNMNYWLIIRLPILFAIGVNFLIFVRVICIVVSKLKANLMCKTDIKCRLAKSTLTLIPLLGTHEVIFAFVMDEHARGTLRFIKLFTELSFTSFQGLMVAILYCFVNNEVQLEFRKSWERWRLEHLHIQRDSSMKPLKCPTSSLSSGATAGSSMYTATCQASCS
GLP1R cytotox – cytotoxicity in counter-screen for GLP-1R inverse agonists; AID 624418; HEK293 cAMP-luciferase reporter cells, luminescence, 24 h; Potency, µM (highest dose often 38.3 µM), without a hit: at the top dose activity change, negative = inhibition, hits mostly inhibitors; 410,000 compounds, 0.13% hits;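 further: loss of luciferase light is scored as toxicity; on the % scale 0 is the no-effect control and ±100 the full control effect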
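Here, cytotoxicity is scored as loss of luminescence. The MLSMR collection was tested on cells seeded in medium containing 10% Nu serum, with a 24 hr compound exposure preceded by 12 hours of culture.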
GLP-1R inv ag – acts as inverse agonist at human GLP-1 receptor. 410,000 compounds, 1.6% hits. HEK293 GLP-1R CRE-luciferase, luminescence, 24 h; GLP-1R form is constitutively active. Potency, µM (highest dose often 38.3 µM), inactives show at the highest dose activity change, negative = inhibition, most hits filed as inhibitors. AID 624417; further: on the % scale 0 is the no-effect control and ±100 the full control effect; nearly all actives have a fitted effect of over 55% in size
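Cells are plated, allowed 12 hours at 37 deg C, then treated with compounds for 24 hr before luciferase detection reagent is added and luminescence is read after 12 min at room temperature. The HEK293 line carries constitutively active GLP-1R with a cAMP-responsive reporter.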
The depositor's hits bear a star; i = inactive; ? = inconclusive; · = not tested or not shown; [ ] = dose if it differs, or a comment. The list is not random: actives were taken first. Their share in the collection is about 1.7%. The call rests on the fitted dose curve; in most records, active means well fitted curve in the direction sought with a large enough effect; inconclusive means small, poorly fitted or top-dose-only effect, or another doubt; inactive means no such curve, though single readings can be large; an effect the other way counts as inactive or inconclusive. Potency means the concentration at half of the fitted maximal effect.

SMILES	PTHR1 agonist	GLP1R ag	GLP1R cytotox	GLP-1R inv ag
O=C(Cc1cccc2ccccc12)NC(NC(=S)Nc1ccccc1Cl)C(Cl)(Cl)Cl (centres undefined)	-24%	-16%	-17%	4.5µM*
Cc1ccc(S(=O)(=O)NCCc2nnc3ccc(SCc4ccccc4F)nn23)cc1	-30%	·	-5%	4%
COc1cccc(NC(=O)NCCc2ccc(Cl)cc2)c1	i	10%	1%	10µM*
CCCC1=Nc2cc(C(=O)NCc3ccccc3)ccc2Sc2ccccc21	i	·	-28%	4µM*
COc1ccc(NC(=O)c2cc(-c3ccc(F)cc3)no2)cc1OC	i	·	-9%	12%
Cc1ccc(S(=O)(=O)NCC(c2ccco2)N2CCc3ccccc32)cc1 (centres undefined)	-28%	13%	2%	?
COc1ccc(NC(=O)NC(C)c2c(-n3cccc3)sc3c2CCN(C)C3)c(OC)c1 (centres undefined)	-21%	·	-1%	-4%
COc1ccccc1N1CCN(CC(C)N(C(=O)C2CCCCC2)c2ccccn2)CC1 (centres undefined)	-4%	3%	-3%	10µM*
CCOC(=O)c1cn2nc(N3CCCC3)ccc2n1	-23%	-30%	15%	5.6µM*
CCCCOc1ccc(S(=O)(=O)Nc2cccc(-c3ccc(N4CCOCC4)nn3)c2)cc1	-7%	·	-8%	?
O=C(CN1C(=O)COc2ccc(S(=O)(=O)Nc3ccccc3)cc21)NCc1ccccc1Cl	-2%	0%	-9%	?
CCCn1c(SCc2nc(-c3ccccc3OCC)no2)nnc1-c1ccc(Cl)cc1	-31%	·	-14%	10µM*
O=C(NCc1cccc(Cl)c1)C1CCCN(c2ncnc3onc(-c4ccc(F)cc4)c23)C1 (centres undefined)	-20%	·	-10%	?
O=C(c1ccccc1)c1ccc(OCC(O)CNCc2ccc(F)cc2)cc1 (centres undefined)	-33%	11%	-8%	?
CC(=O)O[C@H]1C[C@@H]2CC[C@@H]3[C@H](CC[C@]4(C)[C@H](OC(C)=O)[C@@H](N5CC[N+](C)(C)CC5)C[C@@H]34)[C@@]2(C)C[C@@H]1N1CC[N+](C)(C)CC1	·	-3%	·	·
Cc1c(C(=O)N(Cc2cccc(Br)c2)C2CCS(=O)(=O)C2)oc2ccc(F)cc12 (centres undefined)	-2%	-3%	-12%	22µM*
CCOc1cc(N2CCOCC2)c(OCC)cc1NC(=O)CN1CCc2ccccc2C1	-2%[57.5 µM]	12%	-16%	4.5µM*
Cc1c(Nc2scc(-c3ccccc3)[n+]2-c2ccccc2)c(=O)n(-c2ccccc2)n1C	-38%	1%	8%	?
CCCCCCCCCCCCCCNCCO	·	11%	·	·
CCc1ccc(-c2n[nH]nc2C2=CC(=O)C[C@H](c3ccc(F)cc3)C2)cc1	-56%	-5%	-10%	8.9µM*
CCc1ccc(NC(=O)CC2C(=O)N(c3ccc(Cl)cc3)C(=O)N2Cc2cccs2)cc1 (centres undefined)	-37%	·	-3%	?
Cc1ccc(C(C)C)cc1OCC(=O)NNC(=O)Nc1ccccc1	-10%	6%	-10%	6.3µM*
O=C(CSc1nc2c([nH]c3ccccc32)c(=O)n1-c1ccc(F)cc1)NCc1ccc(F)cc1	-4%	1%	1%	11%
CCOC(=O)N1CCC(NC(=O)c2cnn(-c3ccc(C)cc3)c2C2CCN(C(=O)OC(C)(C)C)CC2)CC1	i	·	-6%	5%
Cc1ccc([N+](=O)[O-])cc1N=C(c1cccc(Br)c1)N1CCOCC1	-8%[57.5 µM]	6%	-5%	7.9µM*
SMILES	PTHR1 agonist	GLP1R ag	GLP1R cytotox	GLP-1R inv ag
CCOc1cc(/C=N/NC(=O)Cc2ccc(C(F)(F)F)cc2[N+](=O)[O-])c(Br)cc1OC	29%[57.5 µM]	-9%	-9%	-18%
Cc1cccc(Oc2nc(-c3ccccn3)nc3ccccc23)c1	i	15%	?	1.3µM*
Cc1c(Cl)cccc1NS(=O)(=O)c1ccc2[nH]cc(C(=O)NC3CCCC3)c(=O)c2c1	i	·	-22%	?
Cc1ccc(C(C(=O)NCC2CCCO2)N(Cc2ccccc2)C(=O)c2ccc(-c3ccccc3)[nH]2)o1 (centres undefined)	-8%	-2%	-27%	?
CCC(C)c1ccc(OCc2ccc(C(=O)O)o2)cc1 (centres undefined)	-88%	-8%	-2%	2µM*
CC(C)c1ccc(NC(=O)C(c2ccc3c(c2)OCO3)N2CCN(C(=O)c3ccco3)CC2)cc1 (centres undefined)	i	1%	-29%	10µM*
CC(C)(C)c1ccc(C(=O)NC2(C(F)(F)F)NC(=O)N(CCc3ccccc3)C2=O)cc1 (centres undefined)	-30%	-5%	-32%	13µM*
CC(Oc1ccc(-c2ccccc2)c(F)c1)c1ccn(S(=O)(=O)c2ccc(Br)cc2)n1 (centres undefined)	-22%	-2%	-5%	7.1µM*
C#CCN(C[C@@H]1[C@@H](OC(=O)Nc2cccs2)[C@@H](OC(=O)Nc2cccs2)Cn2c(=O)ccc(=O)n21)S(=O)(=O)c1ccc(C)cc1	-54%	-8%	?	2.8µM*
COc1ccc2nc(C)cc(Nc3ccc(N4CCN(C)CC4)cc3)c2c1	-15%	11%	?	5.6µM*
O=c1[nH]c(C2CCN(S(=O)(=O)c3cccc(C(F)(F)F)c3)CC2)nc2c1nnn2Cc1cccc(F)c1	i	6%	?	7.9µM*
CCOc1ccc(NC(=O)c2ccc3nc(Cc4ccccc4)oc3c2)cc1	-21%	·	-12%	?
Cc1ccc(CC(C)(O)CC(C)(O)Cc2ccc(C)cc2)cc1 (centres undefined)	-18%	6%	1%	10µM*
O=C(c1ccc(-c2nc3ccccc3s2)s1)N1CCOCC1	-29%	-5%	1%	1.3µM*
C=CCn1c(NCc2cc(Cl)ccc2O)nc2ccccc21	-90%	4%	-1%	11µM*
CCCN1CCN(CCCNC(=S)Nc2ccc3nc(N4CCN(CC)CC4)cc(C)c3c2)CC1	?	4%	?	?
CCOc1cc(CNc2ccc(N3CCOCC3)cc2)cc(Br)c1OCC	-22%	12%	3%	?
COc1ccc(-c2oc3ccccc3c(=O)c2OC(=O)c2ccc(C)cc2)cc1	i	3%	108%	5%
COc1cc(NC(=O)c2ccc(S(=O)(=O)N(C)c3ccccc3OC)cc2)cc(OC)c1	i	3%	-9%	7.9µM*
CCN(Cc1nc(-c2ccccc2)no1)C(=O)COc1cccc(OC)c1	-15%	14%	14%	1.8µM*
Cc1ccc(C(OCC(O)CNCc2ccc(F)cc2)c2ccccc2)cc1 (centres undefined)	-3%	-6%	?	5.6µM*
CCCCOc1ccc(CSCCNC(=S)Nc2ccccc2)cc1	-31%	-4%	3.2µM*	1.8µM*
CCNC1CCC(Nc2ccnc3cc(Cl)ccc23)CC1 (centres undefined)	-24%	-7%	?	?
